Results on 16 compounds are retold here after PubChem BioAssay (NCI).

Among the test systems are SR leukemia; RPMI-8226 leukemia; OVCAR-8 ovarian; OVCAR-5 ovarian; OVCAR-4 ovarian; SK-OV-3 ovarian; IGROV1 ovarian; OVCAR-3 ovarian; HS 578T breast; NCI/ADR-RES ovarian.
Holding throughout (test): NCI-60 one-dose screen, 48 h (100 = growth as untreated, 0 = no growth, -100 = all killed)
Conditions in all cases: 10 µM unless noted

The panel holds about 83,000 compounds, 20% with a hit somewhere; the sample as a whole holds those more often.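 Single-concentration screen, 48 h exposure, 96-well plates. Endpoint: percent growth. Below 10 = active.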 Activity calls are given as the source filed them.

For the compound `N#CCCCCCn1c2ccccc2c2c3c(c4c5ccccc5n(CCCCCC#N)c4c21)C(=O)N(O)C3=O`, the growth in the experiment on SR leukemia is 42.9% (inactive); in the experiment with RPMI-8226 leukemia, 37.7% (inactive); with OVCAR-8 ovarian, 69.4% (inactive); in the experiment on OVCAR-5 ovarian, 109% (inactive); with OVCAR-4 ovarian, 93.4% (inactive); in the experiment with SK-OV-3 ovarian, 71.2% (inactive). In addition, the growth was 75.2% (inactive) with IGROV1 ovarian, 96.1% (inactive) with OVCAR-3 ovarian, 92.7% (inactive) in the experiment with HS 578T breast and 85.9% (inactive) with NCI/ADR-RES ovarian.

For the compound `C[Si](C)(C)Cc1ccccc1`, the growth was 143% (inactive) in the experiment on SR leukemia; 71.6% (inactive) with RPMI-8226 leukemia; 107% (inactive) in the experiment on OVCAR-8 ovarian; 94.1% (inactive) in the experiment with OVCAR-5 ovarian; 113% (inactive) with OVCAR-4 ovarian; 112% (inactive) in the experiment on SK-OV-3 ovarian. Besides, the growth was 125% (inactive) in the experiment on IGROV1 ovarian, 127% (inactive) in the experiment with OVCAR-3 ovarian, 120% (inactive) in the experiment on HS 578T breast and 105% (inactive) in the experiment with NCI/ADR-RES ovarian.

In the case of `Cn1cc(-c2csc(-c3cn(CCCN4CCCCC4)c4ccccc34)n2)c2cccnc21`, the growth in the experiment on SR leukemia is -50.7% (active); in the experiment with RPMI-8226 leukemia, -35.9% (active); in the experiment on OVCAR-8 ovarian, -68.4% (active); in the experiment on OVCAR-5 ovarian, 92.9% (inactive); with OVCAR-4 ovarian, -48.2% (active); with SK-OV-3 ovarian it was 94.7% (inactive). The growth was 79.6% (inactive) with IGROV1 ovarian, -80.9% (active) in the experiment with OVCAR-3 ovarian, 67.5% (inactive) in the experiment on HS 578T breast and -25% (active) with NCI/ADR-RES ovarian.

In the case of `Fc1ccc(NCc2nnc(-c3ccc(Cl)cc3)o2)cc1`, the growth with SR leukemia is 71.1% (inactive); in the experiment with RPMI-8226 leukemia, 54.1% (inactive); in the experiment with OVCAR-8 ovarian it was 79.9% (inactive); with OVCAR-5 ovarian, 86.9% (inactive); with OVCAR-4 ovarian, 69.2% (inactive); in the experiment on SK-OV-3 ovarian, 81.5% (inactive). In addition, the growth with IGROV1 ovarian was 51.6% (inactive); in the experiment on OVCAR-3 ovarian it was 79.6% (inactive); in the experiment on HS 578T breast, 84.6% (inactive); in the experiment with NCI/ADR-RES ovarian, 90.6% (inactive).

Take `O=C1OC(c2ccc(Cl)c(Cl)c2)=C/C1=C/c1cccc([N+](=O)[O-])c1`: the growth in the experiment with SR leukemia was 117% (inactive); in the experiment on RPMI-8226 leukemia, 99% (inactive); with OVCAR-8 ovarian, 99.4% (inactive); in the experiment with OVCAR-5 ovarian, 96.1% (inactive); in the experiment on OVCAR-4 ovarian it was 116% (inactive); in the experiment on SK-OV-3 ovarian, 96.5% (inactive). Moreover, the growth in the experiment on IGROV1 ovarian is 81.8% (inactive); with OVCAR-3 ovarian it was 111% (inactive); in the experiment on HS 578T breast it was 97.7% (inactive); in the experiment with NCI/ADR-RES ovarian it was 104% (inactive).

With `Cc1cc(N(CCCNc2ccnc3cc(Cl)ccc23)Cc2ccco2)nc(Cl)n1`, the growth with SR leukemia is 21.7% (inactive); in the experiment with RPMI-8226 leukemia, 18.6% (inactive); in the experiment on OVCAR-8 ovarian, 41.2% (inactive); with OVCAR-5 ovarian it was 69.3% (inactive); with OVCAR-4 ovarian, 54.1% (inactive); with SK-OV-3 ovarian, 58.7% (inactive). In addition, the growth in the experiment with IGROV1 ovarian is 51.8% (inactive); in the experiment on OVCAR-3 ovarian, 66.1% (inactive); in the experiment with HS 578T breast it was 75.4% (inactive); in the experiment with NCI/ADR-RES ovarian, 45.7% (inactive).

`CN1CCN(c2nc(-c3csc(-c4cccs4)n3)cc3ccccc23)CC1`: the growth in the experiment with SR leukemia is 2.45% (active); with RPMI-8226 leukemia, 13.3% (inactive); in the experiment with OVCAR-8 ovarian, 75.6% (inactive); in the experiment with OVCAR-5 ovarian, 87.7% (inactive); with OVCAR-4 ovarian it was 57.9% (inactive); in the experiment with SK-OV-3 ovarian, 90.8% (inactive). The growth was 23.1% (inactive) in the experiment with IGROV1 ovarian, 39.9% (inactive) in the experiment on OVCAR-3 ovarian, 71.3% (inactive) in the experiment on HS 578T breast and 70.8% (inactive) with NCI/ADR-RES ovarian.

For the compound `NC1(N)C=CC2=C(C=C1)C1(N)C3=C(C=CC(N)(N)C=C3)N2C2(N)C3=C(C=CC(N)(N)C=C3)N1C1=C2C=CC(N)(N)C=C1`, the growth with SR leukemia is 79.2% (inactive); with RPMI-8226 leukemia it was 18.6% (inactive); in the experiment with OVCAR-8 ovarian, 90.5% (inactive); in the experiment on OVCAR-5 ovarian, 105% (inactive); in the experiment on OVCAR-4 ovarian it was 90.7% (inactive); in the experiment with SK-OV-3 ovarian it was 102% (inactive). The growth is 94.8% (inactive) in the experiment with IGROV1 ovarian, 97.8% (inactive) in the experiment with OVCAR-3 ovarian, 81.6% (inactive) in the experiment with HS 578T breast and 82.9% (inactive) with NCI/ADR-RES ovarian.

Turning to `C/C(=N\Nc1cc(C)c2cc(C)ccc2n1)c1ccccn1`, the growth in the experiment on SR leukemia is 0.29% (active); with RPMI-8226 leukemia, -33.4% (active); in the experiment with OVCAR-8 ovarian it was -60% (active); with OVCAR-5 ovarian, -33.3% (active); with OVCAR-4 ovarian, -83.1% (active); with SK-OV-3 ovarian, 25.4% (inactive). The growth in the experiment with IGROV1 ovarian is -35.9% (active); in the experiment with OVCAR-3 ovarian, -40.6% (active); in the experiment with HS 578T breast, 45.9% (inactive); with NCI/ADR-RES ovarian, 1.12% (active).

Consider `c1ccc(-c2nc(Nc3ccc(-c4nc5ccccc5[nH]4)cc3)nc(N3CCOCC3)n2)cc1`, for which the growth is 8.94% (active) in the experiment on SR leukemia; -22.6% (active) in the experiment on RPMI-8226 leukemia; -50.4% (active) in the experiment with OVCAR-8 ovarian; 0.632% (active) in the experiment on OVCAR-5 ovarian; -47.2% (active) in the experiment with OVCAR-4 ovarian; -30.3% (active) in the experiment on SK-OV-3 ovarian. The growth in the experiment on IGROV1 ovarian is -38.1% (active); with OVCAR-3 ovarian it was -73.4% (active); in the experiment on HS 578T breast, -39.9% (active); in the experiment with NCI/ADR-RES ovarian, -60.8% (active).

For the compound `COc1cc(-c2cc3cc(O)ccc3oc2=O)cc(OC)c1OC`, the growth in the experiment with SR leukemia was 84% (inactive); in the experiment on RPMI-8226 leukemia, 91.7% (inactive); in the experiment on OVCAR-8 ovarian, 93.8% (inactive); in the experiment with OVCAR-5 ovarian it was 88.8% (inactive); in the experiment with OVCAR-4 ovarian, 97.3% (inactive); with SK-OV-3 ovarian, 102% (inactive). Further, the growth with IGROV1 ovarian is 98.7% (inactive); with OVCAR-3 ovarian, 114% (inactive); with HS 578T breast, 81.6% (inactive); in the experiment with NCI/ADR-RES ovarian, 91.2% (inactive).

With `COc1ccc(-c2nc(SCC(=O)Nc3ccc(C(C)=O)cc3)[nH]c(=O)c2C#N)cc1`, the growth in the experiment with SR leukemia was 97.5% (inactive); in the experiment with RPMI-8226 leukemia, 114% (inactive); with OVCAR-8 ovarian it was 91% (inactive); in the experiment with OVCAR-5 ovarian, 97.3% (inactive); with OVCAR-4 ovarian, 108% (inactive); in the experiment on SK-OV-3 ovarian, 79.5% (inactive). Also, the growth in the experiment with IGROV1 ovarian was 106% (inactive); with OVCAR-3 ovarian it was 108% (inactive); in the experiment with HS 578T breast it was 115% (inactive); in the experiment with NCI/ADR-RES ovarian, 108% (inactive).

Take `COc1cnc2c(c1)C(=O)c1c-2n(CCCNCCN2CCOCC2)c(=O)c2cc([N+](=O)[O-])ccc12`: the growth was -0.128% (active) in the experiment on SR leukemia; -14.5% (active) in the experiment with RPMI-8226 leukemia; 2.29% (active) with OVCAR-8 ovarian; 15.3% (inactive) with OVCAR-5 ovarian; -13.5% (active) in the experiment with OVCAR-4 ovarian; -12.9% (active) with SK-OV-3 ovarian. Besides, the growth in the experiment on IGROV1 ovarian is 15.6% (inactive); with OVCAR-3 ovarian it was -25.9% (active); with HS 578T breast it was 26.7% (inactive); in the experiment on NCI/ADR-RES ovarian, 7.12% (active).

In the case of `Cc1ccnc2c(OCc3ccccc3)cccc12`, the growth in the experiment with SR leukemia was 101% (inactive); with RPMI-8226 leukemia it was 99.2% (inactive); with OVCAR-8 ovarian, 115% (inactive); in the experiment with OVCAR-5 ovarian, 93.1% (inactive); in the experiment with OVCAR-4 ovarian, 72.2% (inactive); with SK-OV-3 ovarian it was 112% (inactive). The growth in the experiment on IGROV1 ovarian was 87.5% (inactive); with OVCAR-3 ovarian, 92.8% (inactive); with HS 578T breast it was 92.2% (inactive); in the experiment on NCI/ADR-RES ovarian, 86.1% (inactive).

Take `COC(=O)[C@]12CC[C@@H](C)[C@H](C)[C@@H]1C1=CC[C@@H]3[C@@]4(C)CC(=O)[C@H](OC(=O)c5ccco5)[C@@]5(C)COC(=C45)C[C@@]3(C)[C@]1(C)CC2`: the growth in the experiment on SR leukemia is 25.8% (inactive); with RPMI-8226 leukemia it was 24.4% (inactive); in the experiment on OVCAR-8 ovarian, 28.5% (inactive); in the experiment on OVCAR-5 ovarian it was 69.2% (inactive); in the experiment on OVCAR-4 ovarian, 19.6% (inactive); with SK-OV-3 ovarian, 36.1% (inactive). Moreover, the growth in the experiment with IGROV1 ovarian was 53% (inactive); in the experiment on OVCAR-3 ovarian it was 43.5% (inactive); in the experiment with HS 578T breast, 61.4% (inactive); in the experiment on NCI/ADR-RES ovarian, 33.3% (inactive).

Consider `C=C(C)[C@@H]1CC[C@]2(C=NCCCNCCCCNCCCN)CC[C@]3(C)[C@H](CC[C@@H]4[C@@]5(C)CCCNC(C)(C)[C@@H]5CC[C@]43C)[C@@H]12`, for which the growth in the experiment with SR leukemia was 21.7% (inactive); in the experiment on RPMI-8226 leukemia, 107% (inactive); in the experiment with OVCAR-8 ovarian, 83.8% (inactive); in the experiment on OVCAR-5 ovarian it was 112% (inactive); with OVCAR-4 ovarian, 102% (inactive); in the experiment on SK-OV-3 ovarian, 95.8% (inactive). Also, the growth with IGROV1 ovarian was 112% (inactive); in the experiment with OVCAR-3 ovarian it was 106% (inactive); with HS 578T breast, 104% (inactive); in the experiment with NCI/ADR-RES ovarian, 91.8% (inactive).
